Assay outcomes from PubChem BioAssay.
CCHF vOTU inh – blocks the CCHF virus ovarian tumor domain protease; 0.55% of 370,000 active; inhibition, % at 11.5 µM; CCHFV vOTU protease, Pep-AMC fluorescence; in the data active = inhibition above about 30%
BoNT A protease – BoNT A light chain protease inhibition; multiplex microsphere protease substrate cleavage, flow cytometry; inhibition, % at 10 µM; 0.17% of 360,000 active
Anthrax LF prot – anthrax lethal factor protease inhibition; inhibition, % at 10 µM; 0.12% of 360,000 active; multiplex microsphere protease cleavage assay, LF; P15917
Target sequence (P15917 whole entry, looked up): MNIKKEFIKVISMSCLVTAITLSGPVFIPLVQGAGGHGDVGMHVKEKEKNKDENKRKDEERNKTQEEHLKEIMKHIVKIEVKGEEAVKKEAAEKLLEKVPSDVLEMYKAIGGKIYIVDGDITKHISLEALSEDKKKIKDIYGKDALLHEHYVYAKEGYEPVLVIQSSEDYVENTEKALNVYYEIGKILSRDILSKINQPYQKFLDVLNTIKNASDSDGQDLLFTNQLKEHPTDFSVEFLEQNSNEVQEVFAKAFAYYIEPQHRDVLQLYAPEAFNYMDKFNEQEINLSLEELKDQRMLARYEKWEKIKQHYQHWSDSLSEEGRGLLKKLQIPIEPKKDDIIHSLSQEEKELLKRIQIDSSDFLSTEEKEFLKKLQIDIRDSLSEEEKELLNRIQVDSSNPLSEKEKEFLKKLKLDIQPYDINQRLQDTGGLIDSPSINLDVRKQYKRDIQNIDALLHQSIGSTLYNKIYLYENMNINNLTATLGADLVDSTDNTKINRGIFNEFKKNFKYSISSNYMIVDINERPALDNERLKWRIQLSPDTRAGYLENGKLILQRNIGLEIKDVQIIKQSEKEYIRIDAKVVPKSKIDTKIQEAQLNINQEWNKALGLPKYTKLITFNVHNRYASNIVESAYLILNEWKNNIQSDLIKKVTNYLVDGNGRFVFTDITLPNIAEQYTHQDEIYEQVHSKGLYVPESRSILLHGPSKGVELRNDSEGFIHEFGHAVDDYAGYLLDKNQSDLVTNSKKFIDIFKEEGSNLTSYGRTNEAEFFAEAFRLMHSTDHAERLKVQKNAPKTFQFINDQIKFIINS
SARS 3CLpro inh – SARS-CoV 3CLpro protease inhibition; P0C6X7; recombinant SARS-CoV 3CLpro, quenched FRET peptide cleavage; inhibition, % at 6 µM; 0.14% of 290,000 active; in the data active = inhibition above about 12%
Autofluor counter – counter-screen for toxin protease inhibitors: compound fluorescence; fluorescence intensity (no concentration beside the values); 3.1% of 360,000 active; compound autofluorescence counterscreen, microsphere flow cytometry; stronger effect = higher value; in the data active = fluorescence intensity above about 16000; inconclusive = no clear call, values can overlap the other calls
BoNT-F LC inh – BoNT F light chain protease inhibition. Multiplex microsphere protease cleavage assay, flow cytometry. inhibition, % at 10 µM. 0.22% of 360,000 active. AID 588497; in the data active = inhibition above about 35%, passing the limit was not always enough; inconclusive = no clear call, values can overlap the other calls
Each line names hits and unclear results; the compound was inactive in the other large screens. Only some compounds are listed: those with a hit (about 3.9% of all), similar ones and a draw of the others. Rule as the data show it, unless noted: active = inhibition above about 30%; inconclusive = no clear call, values can overlap the other calls; inactive = below that.

C=CCn1c(SCC(=O)c2cc(C)n(C(C)COC)c2C)nc2sc(C)c(C)c2c1=O (stereo unspecified)	BoNT A protease inconclusive, Autofluor counter 19713
Cc1cccc(N(C)S(=O)(=O)c2ccc3c(c2)NC(=O)CC(=O)N3)c1	none
CCC(=O)NC(c1ccc([N+](=O)[O-])cc1)c1c(O)ccc2ccccc12 (stereo unspecified)	BoNT A protease inconclusive, Autofluor counter 24260
COC(=O)[C@]12C[C@H](CC(=O)NCCCCc3ccccc3)C(=O)N(CCc3ccc(OC)c(OC)c3)C1=C[C@H](C(C)C)O[C@@H]2C1CC1	none (no result: BoNT A protease, Anthrax LF prot, SARS 3CLpro inh, Autofluor counter, BoNT-F LC inh)
Cc1ccc2c(c1)C(=O)C(=O)N2CC1COc2ccccc2O1 (stereo unspecified)	none
CCOC(=O)c1cnn(-c2ccccc2)c1NC(=O)c1ccc(C)cc1	Autofluor counter 23981
O=C(NCCc1ccccc1)c1ccccc1F	none
CCCN1CN(Cc2ccco2)c2nc3ccccc3n2C1	BoNT A protease inconclusive, Autofluor counter 18478
COCC(=O)N1C[C@H]2CON(C)[C@H]2C[C@H]1c1cccc(-c2cc(Cl)cc(Cl)c2)c1	none (no result: BoNT A protease, Anthrax LF prot, SARS 3CLpro inh, Autofluor counter, BoNT-F LC inh)
CC1CCCN(Cc2c(O)ccc3c(=O)c(-c4nc5ccccc5s4)c(N)oc23)C1 (stereo unspecified)	BoNT A protease inconclusive, Autofluor counter 25322
CC(C)C[C@@H]1COc2cc(F)ccc2S(=O)(=O)N1C	none (no result: BoNT A protease, Anthrax LF prot, SARS 3CLpro inh, Autofluor counter, BoNT-F LC inh)
O=C(Cc1cccs1)N1CCN(c2nc(-c3ccc(Cl)cc3)cs2)CC1	BoNT A protease inconclusive, Autofluor counter 21233 (no result: CCHF vOTU inh)
O=C(CSc1nc2ccccc2c(=O)n1CCCC(=O)N1CCCC1)NCc1ccco1	Autofluor counter 23337
CCCn1nc(NC(=O)C2CCCO2)c2cc3ccc(C)cc3nc21 (stereo unspecified)	BoNT-F LC inh inconclusive
Cc1ccc(NC(=O)c2cc(=O)c3ccccc3o2)cc1	Autofluor counter 21364
COC(=O)C1=C(C)N(Cc2ccccc2C(F)(F)F)C(=NCc2ccc(C(F)(F)F)cc2)NC1c1cccc(F)c1 (stereo unspecified)	none (no result: BoNT A protease, Anthrax LF prot, SARS 3CLpro inh, Autofluor counter, BoNT-F LC inh)
CCc1nnc(NC(=O)CSc2nc3ccccc3o2)s1	Autofluor counter 22539
CCCCn1nc(NC(=O)c2cccs2)c2cc3ccccc3nc21	Autofluor counter 21346
CCN1C(=O)C(CC(=O)Nc2ccc(OC)cc2)N(Cc2cccs2)C1=S (stereo unspecified)	BoNT A protease inconclusive, Autofluor counter 16912
CCCCNS(=O)(=O)/C=C/c1ccccc1CNC(=O)OC(C)(C)C	none (no result: BoNT A protease, Anthrax LF prot, SARS 3CLpro inh, Autofluor counter, BoNT-F LC inh)
CCNCCOC(c1ccccc1)c1ccccc1	BoNT A protease inconclusive, Autofluor counter 18751
Cc1ccc2[nH]c(=O)c(CN(CC3CCCO3)S(=O)(=O)c3cccc4nsnc34)cc2c1 (stereo unspecified)	none
Cc1ccc(Nc2c3c(nc4ncnn24)CCC3)cc1	Autofluor counter 23876
C=CC[C@@H]1NN2C(=O)[C@@H](C)[C@@H]3c4ccccc4C=NN3[C@@H]2c2ccccc21	none (no result: BoNT A protease, Anthrax LF prot, SARS 3CLpro inh, Autofluor counter, BoNT-F LC inh)
CC(=O)Nc1nonc1NC(=O)CSc1nc2ccccc2o1	Autofluor counter 22359
COc1ccc(NC(=O)N2CCN(S(C)(=O)=O)CC2)cc1OC	Autofluor counter 22966
CC(=O)Nc1c(O)nc(SCC(=O)Nc2sc3c(c2C#N)CCCCCC3)[nH]c1=O	Autofluor counter 19485
Cc1ccccc1C(=O)NCCCn1ccnc1	BoNT-F LC inh 37
CC(=NCCCn1ccnc1)c1c(O)n(C)c(=O)n(C)c1=O	Autofluor counter 19563
C=C1[C@@H]2CC[C@H]3[C@]4(C)[C@@H](O)CC[C@@](C)(C(=O)OC)[C@H]4C[C@H](O)[C@]3(C2)[C@H]1O	none (no result: BoNT A protease, Anthrax LF prot, SARS 3CLpro inh, Autofluor counter, BoNT-F LC inh)
O=C(NCc1ccc(F)cc1)N[C@@H](Cc1ccccc1)C(=O)O	Autofluor counter 22456
O=c1c2ccccc2n(Cc2ccccc2)n1[C@@H](Cc1ccccc1)Cn1cc(-c2ccc(-c3ccccc3)cc2)nn1	none (no result: BoNT A protease, Anthrax LF prot, SARS 3CLpro inh, Autofluor counter, BoNT-F LC inh)
O=C(c1cccs1)n1nc(-c2ccccc2)nc1NCc1ccc(F)cc1	BoNT A protease inconclusive, Autofluor counter 25264
O=C(Nc1ccc(O)cc1)c1ccc2c(c1)C(=O)N(Cc1ccco1)C2=O	none
Cc1cc(C)n2nc(C(=O)NCc3ccccc3)cc2n1	none
COc1ccccc1OCc1nc2ccccc2[nH]1	Autofluor counter 17050
COC(=O)[C@]12C[C@H](CC(=O)N3CCOCC3)C(=O)N(Cc3ccco3)C1=C[C@H](C(C)C)O[C@@H]2C1CC1	none (no result: BoNT A protease, Anthrax LF prot, SARS 3CLpro inh, Autofluor counter, BoNT-F LC inh)
Cc1ccc(S(=O)(=O)CCC(=O)OCc2nc(N)nc(Nc3ccccc3C)n2)cc1	none (no result: SARS 3CLpro inh)
COc1ccccc1C(=O)NCCCn1cc(Br)c(C)n1	BoNT A protease inconclusive, Autofluor counter 18046 (no result: CCHF vOTU inh)
O=C1CN(C(=O)c2ccccc2Cl)c2ccccc2N1	BoNT-F LC inh 44.1
CCc1ccc(C(=O)COc2ccc(NC(C)=O)cc2)cc1	Autofluor counter 24015
COC(=O)C1CN(Cc2ccc(F)cc2)CCS(=O)(=O)N1Cc1ccccc1 (stereo unspecified)	none (no result: BoNT A protease, Anthrax LF prot, SARS 3CLpro inh, Autofluor counter, BoNT-F LC inh)
CCOC(=O)c1oc2ccc(S(=O)(=O)N3CCOCC3)cc2c1C	BoNT A protease inconclusive, Autofluor counter 16344
COc1ccc(/C=C/C(=O)c2ccc[nH]2)cc1OC	Autofluor counter 16560
O=C(NCc1ccccc1)N[C@@H](Cc1ccccc1)C(=O)O	BoNT A protease inconclusive, Autofluor counter 16799
Cc1ccc(-c2nc3cc(NS(=O)(=O)c4ccc(C)cc4)ccc3o2)cc1	Autofluor counter 20631
COc1cc(-c2nc3cc(C)ccn3c2NC2CCCCC2)ccc1-c1ccc(C(C)=O)cc1	Autofluor counter 23646 (no result: SARS 3CLpro inh)
O=C(C(=O)N1CCC(CNS(=O)(=O)c2ccc3ccccc3c2)CC1)c1cc2ccccc2o1	none (no result: BoNT A protease, Anthrax LF prot, SARS 3CLpro inh, Autofluor counter, BoNT-F LC inh)
CC1(C)CC(=O)C2=C(C1)OC(N)=C(C#N)C2C1CC=CCC1 (stereo unspecified)	Autofluor counter 22645 (no result: CCHF vOTU inh)
Cc1ccc(/C=c2\sc3nc(-c4ccccc4Br)nn3c2=O)o1	none
COc1ccccc1-c1c(C)oc2c(CN3CCN(CCO)CC3)c(O)ccc2c1=O	none
CC(C)N(Cc1nc(-c2ccccc2)no1)C(=O)C1CCCCC1	Autofluor counter 23062
COc1cccc(OC[C@@H](O)CN2CCC(C(O)(c3ccccc3)c3ccccc3)CC2)c1	none (no result: BoNT A protease, Anthrax LF prot, SARS 3CLpro inh, Autofluor counter, BoNT-F LC inh)
CC(C)OC(=O)CC(=O)CSc1nc2c(c(-c3cccs3)c1C#N)CCC2	BoNT A protease 30
CSCCCNC(=O)CN1C(=O)C2CCCCN2C(=O)c2ccccc21 (stereo unspecified)	none (no result: BoNT A protease, Anthrax LF prot, SARS 3CLpro inh, Autofluor counter, BoNT-F LC inh)
CCCCc1c(-c2ccccc2OC)ncn1C(C)c1ccc(Cl)cc1 (stereo unspecified)	none (no result: BoNT A protease, Anthrax LF prot, SARS 3CLpro inh, Autofluor counter, BoNT-F LC inh)
CCCCC(=O)Nc1ccc(NC(=O)c2ccc3c(c2)OCO3)cc1OC	Autofluor counter 22707
Cc1cccc(C2=N/C(=C\c3cccs3)C(=O)O2)c1	none
CCc1nc2sc3ccccc3c(=O)c2c(=O)n1CCOC	Autofluor counter 19591
COc1cccc(CNC(=O)C2CCCN(c3ncccn3)C2)c1OC (stereo unspecified)	none (no result: BoNT A protease, Anthrax LF prot, SARS 3CLpro inh, Autofluor counter, BoNT-F LC inh)
CC(C)NC(=O)c1cc2nc(-c3ccco3)cc(C(F)(F)F)n2n1	none
CC(C)(C(=O)c1ccccc1)/[N+]([O-])=C/c1ccc(Br)cc1	Autofluor counter 22272 (no result: CCHF vOTU inh)
CCn1c(COc2ccccc2C)nnc1SCC(=O)Nc1ccc2c(c1)OCCO2	BoNT A protease inconclusive, Autofluor counter 20676
CC(=NCc1ccco1)c1c(O)n(C)c(=O)n(C)c1=O	Autofluor counter 21713
Cc1noc(C)c1C(=O)NC1CCCc2ccccc21 (stereo unspecified)	Autofluor counter 21318
